# Screening results from PubChem.
# APOBEC3A inh: blocks human APOBEC3A ssDNA deamination; recombinant A3A, FAM/TAMRA ssDNA deamination fluorescence; actives 0.41% (n = 330,000); inhibition, % at 20 µM; AID 493011;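 active means at least 40% inhibition at 20 µM here, with at most 30% in a related deaminase screen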
# Target sequence (P31941 whole entry, looked up): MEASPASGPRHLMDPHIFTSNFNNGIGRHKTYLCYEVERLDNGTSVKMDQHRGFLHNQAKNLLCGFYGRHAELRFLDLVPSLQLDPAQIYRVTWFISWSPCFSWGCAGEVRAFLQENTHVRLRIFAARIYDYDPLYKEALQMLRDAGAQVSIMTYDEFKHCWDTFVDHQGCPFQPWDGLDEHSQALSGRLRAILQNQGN
# ALR H2O2 inh: human ALR oxidase inhibition via reduced H2O2; P55789; purified ALR, DTT oxidation, H2O2 HRP-luminol luminescence; AID 485317; actives 3.8% (n = 290,000); inhibition, % (no concentration beside the values);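 active means mean replicate inhibition above about 79%, with every replicate also reaching it, limit read from the data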
# Target sequence (P55789 whole entry, looked up): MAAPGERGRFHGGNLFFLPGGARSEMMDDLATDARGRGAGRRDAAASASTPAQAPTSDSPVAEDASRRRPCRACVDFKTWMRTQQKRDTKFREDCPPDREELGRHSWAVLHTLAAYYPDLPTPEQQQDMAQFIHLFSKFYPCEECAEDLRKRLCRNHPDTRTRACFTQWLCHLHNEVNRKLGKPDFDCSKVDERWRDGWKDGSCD
# rCAG RNA binder: r(CAG) repeat RNA binding | TO-PRO-1 dye displacement fluorescence | inhibition, % at 3 µM | actives 1.3% (n = 370,000);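 active means inhibition above the plate cutoff, the mean of all test compounds on that plate plus 3 SD, cut at about 35% in these data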;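 further: higher means more dye released from RNA so lower well fluorescence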
# A3G deaminase: blocks human APOBEC3G single-stranded DNA deamination; inhibition, % at 20 µM; AID 493012; recombinant A3G, ssDNA deamination FAM/TAMRA fluorescence; Q9HC16; actives 0.28% (n = 330,000);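 active means inhibition of at least 40% at 20 µM, with no more than 30% in the related APOBEC3A deaminase screen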
# aDG glyco up: alpha-DG glycosylation activation; Pro5-aDG cells, alpha-DG glycosylation AlphaScreen (IIH6); 0% Pro5, 100% B10-LARGE cell signal; activation, % at 10 µM; actives 0.22% (n = 360,000); AID 624168;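 active means activation of at least 8% versus controls, or a plate z-score of at least 8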;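 further: Pro5 are CHO cells carrying HIG-tagged alpha-DG that lacks glycosylation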
# PHOSPHO1 inh: inhibitors of human PHOSPHO1 phosphatase. Q8TCT1. recombinant PHOSPHO1, absorbance phosphatase assay. inhibition, % at 13.3 µM. actives 1.1% (n = 290,000). AID 1565; in the data active means inhibition above about 60%
# A number is an active result; n = inactive; x = no result shown. Shown are actives, neighbours in structure and some others; about 5.4% of the full set was active somewhere.
SMILES,APOBEC3A inh,ALR H2O2 inh,rCAG RNA binder,A3G deaminase,aDG glyco up,PHOSPHO1 inh
COc1cc(NC(=O)c2ccc3c(=O)n(Cc4ccco4)c(=S)[nH]c3c2)cc(OC)c1OC,n,n,n,n,n,76
C[C@H](O)[C@@H]1CN2CCc3c([nH]c4c(-c5ccccc5)cccc34)[C@@H]2C[C@@H]1N(C)C(=O)NC1CCCCC1,x,x,n,x,x,x
O=C(N[C@H](Cc1ccccc1)C(=O)N(CCC1=CCCCC1)CC1CC1)[C@H]1O[C@@H](n2ccc(=O)[nH]c2=O)[C@H](O)[C@@H]1O,x,x,n,x,x,x
Cc1nnc(NC(=O)CSc2nc3ccccc3o2)s1,n,n,n,n,n,n
CCC(CO)Oc1cc(NCc2ccc(O)cc2)c2ncn(C(C)C)c2c1 (configuration not stated),n,99,n,n,n,x
Cc1noc(C)c1CSc1nc2ccccc2n1CCc1ccccc1,n,95,n,n,n,n
CCCOC(=O)C(C)n1c(-c2ccccc2)nc2ccccc2c1=O (configuration not stated),n,91,n,n,n,n
O=C(N[C@H](C(=O)N1CCC[C@H]1C(=O)NC1CCCC1)C1CCCCC1)c1cccs1,x,x,n,x,x,x
CO/N=C/c1ccc(Oc2ccc([N+](=O)[O-])cc2[N+](=O)[O-])c(OC)c1,n,x,n,n,n,n
CC1(C)Cc2c(C#N)c(SCCO)nc(N3CCOCC3)c2CO1,n,n,n,n,n,n
O=S(=O)(CC1NCCc2ccccc21)NCc1ccccc1 (configuration not stated),x,x,n,x,x,x
O=C(CSc1nnc(-c2cccnc2)n1-c1ccccc1)N1CCN(c2ccc(F)cc2)CC1,n,n,n,n,n,n
Cc1ccc(/C=C2/SC(=S)N(C3CCCCC3)C2=O)o1,n,n,55,n,n,n
Cc1ccc(OCC(C)CN2CCC(C(O)(c3ccccc3)c3ccccc3)CC2)cc1 (configuration not stated),x,x,n,x,x,x
CCOc1ccc(N(CC(=O)Nc2cccc(OC)c2)S(=O)(=O)c2c(C)noc2C)cc1,n,n,n,n,n,n
Nc1c(C(=O)NC2CC2)sc2nc3c(c(-c4ccco4)c12)CC/C3=C/c1ccco1,x,n,x,x,n,81
COc1ccc(/C=C\C(=O)c2c(O)ccc3c(C)cc(=O)oc23)cc1,n,97,n,n,n,n
COC(=O)[C@H]1C[C@@]2(N3CCCCC3)c3ccccc3N[C@H]2N1S(=O)(=O)c1ccc([N+](=O)[O-])cc1,x,x,n,x,x,x
CCn1c(SCC(=O)c2ccc(-c3ccccc3)cc2)nnc1-c1ccccc1OC,x,x,n,x,x,x
CCCCc1c(O)nc(SCC(=O)c2ccccc2)n(-c2ccccc2C)c1=O,n,97,n,n,n,n
Cc1cc(C(=O)CSc2n[nH]c(N)n2)c(C)n1C1CC1,n,n,n,n,n,96
CCN(CC)c1ccc2c(C)c(-c3ccc(N)cc3)c(=O)oc2c1,n,87.5,n,n,n,n
O=C(CCS(=O)(=O)Cc1ccccc1)N1CCN(c2ccccc2)CC1,n,99,n,n,n,n
Cc1ccc2c(c1C)NC(C(=O)O)C1CC=CC21 (configuration not stated),n,n,x,n,n,61.9
COCCNC(=O)/C(C#N)=C/c1cccc(/C=C(\C#N)C(=O)NCCOC)c1,x,n,n,x,n,n
SMILES,APOBEC3A inh,ALR H2O2 inh,rCAG RNA binder,A3G deaminase,aDG glyco up,PHOSPHO1 inh
Cc1c(Cl)cccc1NC(=S)Nc1ccc2[nH]c(=O)[nH]c2c1,n,94.9,n,n,n,n
CC(=O)Nc1ccccc1NS(=O)(=O)c1ccc(Cl)cc1,n,n,n,n,n,n
N#CCC(=O)Nc1ccc(C(=O)Nc2cccnc2)cc1,n,100,n,n,n,n
O=C(CSc1ccccc1)OCC(=O)N1CCN(C(=O)c2ccco2)CC1,n,n,n,n,n,x
CC(=O)Nc1ccc(S(=O)(=O)N2CCN=C2SCc2ccc([N+](=O)[O-])cc2)cc1,n,98.9,n,n,n,n
CC(C)(C)c1ccc(-c2nnc(SCC(=O)c3ccc([N+](=O)[O-])cc3)n2-c2ccc(Cl)cc2)cc1,x,x,n,x,x,x
C(=C1/CCCC2=C1Nc1ncnn1C2c1ccccc1)/c1ccccc1 (configuration not stated),n,91.5,x,n,x,n
Nc1c(O)ccc2c1C(=O)c1ccccc1C2=O,x,99,n,x,x,n
COc1ccc(N2CCN(C(=O)CSc3ncccc3-c3nc4ccccc4[nH]3)CC2)cc1,n,n,x,n,n,94
C=CCN1C(=O)[C@H](CC(=O)N2CCOCC2)[C@@]2(C(=O)OCC)CCCC=C12,x,x,n,x,x,x
COC(=O)c1ccc(NC(=O)CSC2=Nc3ccccc3C3CC=NN23)cc1 (configuration not stated),n,97,x,n,n,n
CCOC(=O)c1sc(NC(=O)CSc2ncccn2)nc1C,n,n,n,n,n,n
O=C(CCn1cnnn1)N1CCCC(Nc2ccc(F)cc2)C1 (configuration not stated),n,98.3,n,n,n,n
CC(=O)NCc1ccc(S(=O)(=O)N/N=C/c2ccc(N(C)C)cc2)cc1,n,97.6,n,n,n,n
